Assay outcomes as filed in PubChem.
HCMV inh: blocks human cytomegalovirus replication; activity change, negative = inhibition, % at 57.5 µM; HFF cells, HCMV-luciferase reporter, 72 h; hits give low values; actives 4.5% (n = 410,000); in the data active means activity change below about -60%; inconclusive means no clear call, values can overlap the other calls; inactive means above about -39%
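Compounds were evaluated in HFFs infected with an HCMV luciferase reporter virus (MOI 1 PFU/cell). Luciferase in lysates collected 72 h post infection served as the replication measure.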
VACV Venus inh: vaccinia inhibition (Venus reporter); actives 0.46% (n = 330,000); Potency, µM (titrated, usually from 36.5 µM), for the others: top-dose activity change, negative = inhibition, most hits filed as inhibitors; Vaccinia virus Venus reporter expression, fluorescence; calls by dose curve; tested in A549 cells; further: potency means the concentration at half of the fitted maximal effect; nearly all actives have a fitted effect of over 30% in size
FMDV antiviral: antivirals against foot and mouth disease virus; Potency, µM (highest dose often 57.9 µM), inactives show at the top dose activity change, negative = inhibition, actives largely listed as inhibitors; FMDV antiviral cell-based qHTS; actives 1.2% (n = 410,000); calls by dose curve; tested in HEK293T cells; further: read-out not given here; potency means the concentration at half of the fitted maximal effect; nearly all actives have a fitted effect of over 45% in size
VACV mCherry inh: inhibitors of vaccinia virus infection (mCherry reporter signal). Potency, µM (series often up to 36.5 µM), for the others: top-dose activity change, negative = inhibition, actives largely listed as inhibitors. AID 720579. Vaccinia virus mCherry reporter infection, fluorescence. actives 0.63% (n = 310,000); calls by dose curve; tested in A549 cells; further: potency means the concentration at half of the fitted maximal effect; nearly all actives have a fitted effect of over 35% in size
Lassa entry inh: blocks Lassa virus binding to or entry into cells; Lassa virus pseudotype entry inhibition, cell reporter; Potency, µM (titrated, usually from 37.9 µM), for the others: at the highest dose activity change, negative = inhibition, hits mostly inhibitors; actives 1.2% (n = 300,000); calls by dose curve; tested in HEK293 cells; further: potency means the concentration at half of the fitted maximal effect; nearly all actives have a fitted effect of over 50% in size
Marburg entry inh: inhibitors of Marburg virus binding or cell entry; Marburg virus pseudotyped entry inhibition, cell reporter; Potency, µM (highest dose often 37.8 µM), inactives show at the top dose activity change, negative = inhibition, most hits filed as inhibitors; actives 1.8% (n = 300,000); calls by dose curve; tested in HEK293 cells; further: potency means the concentration at half of the fitted maximal effect
An asterisk follows results filed as active; i = inactive; ? = inconclusive; · = not tested or not shown; + = active, no number; [ ] = dose if it differs, or a comment. A selection: hits, their analogues and other compounds. The true share with any hit is near 6.5%. On the % scale 0 is the no-effect control and ±100 the full control effect.

SMILES | HCMV inh | VACV Venus inh | FMDV antiviral | VACV mCherry inh | Lassa entry inh | Marburg entry inh
COc1ccccc1NS(=O)(=O)c1cc(N2Cc3ccccc3C2=N)ccc1N1CCOCC1 | ? | -13% | 26% | -11% | ? | 7.1µM*
O=C(COc1ccccc1)Nc1c2c(nn1-c1ccccc1)CS(=O)(=O)C2 | 0 | · | -10% | · | · | ·
O=C(CNC(=O)c1ccco1)NCC(=O)OCc1ccc(Cl)cc1Cl | 4 | -6% | 9% | -2% | 9% | -21%[46.1 µM]
Cc1ccccc1NC(=O)COc1ccccc1C(=O)Nc1ccccc1 | · | -20% | · | -3% | · | ·
CCn1c(NCc2ccccc2NS(=O)(=O)c2ccc(C)cc2)nc2ccccc21 | 35 | ? | -1% | ? | ? | 21µM*
O=C(/C=C/c1ccc2c(c1)OCO2)NCc1ccco1 | 1 | -19% | 21% | i | 10µM* | -2%
CCCCNC(=O)C1(C)CCCCN1C(=O)c1cc2ccccc2s1 (stereo not drawn) | -9 | -3% | -15% | 38% | · | ·
Cc1cc(N/N=C/c2ccccc2F)nc(NCc2ccccc2)n1 | 1 | -17% | -10% | -2% | 2% | ?
Cc1cc2c(NCC(C)O)ncnc2s1 (stereo not drawn) | -21 | -7% | -2% | -9% | 6% | 7%
COc1ccccc1N1CCN(C2=Nc3cccc4cccc2c34)CC1 | -6 | -7% | -32% | -9% | ? | 6.3µM*
CC(=O)Nc1ccc(S(=O)(=O)N(c2cccnc2)S(=O)(=O)c2ccc(NC(C)=O)cc2)cc1 | -24 | · | -9% | · | 0.82µM* | ?
CCC(C)(C)C1CCC(=NNC(=S)Nc2ccccc2)CC1 (stereo not drawn) | -4 | -3% | -23% | i | ? | 8%
COc1cc(C)ccc1OCCSc1nc2ccc(NC(=O)c3ccco3)cc2s1 | -61* | -20% | ? | i | -19%[46.1 µM] | -16%[46.1 µM]
COc1ccc(C(O)c2nc(-c3ccc(F)c(Cl)c3)cs2)cc1 (stereo not drawn) | 14 | -4% | 5% | 42% | · | ·
COc1ccc(-n2nc3c(N4CCC(C(=O)NCCc5ccccc5C)CC4)nnc(C)c3c2C)cc1 | · | -23% | -28% | -1% | -15%[46.1 µM] | ?
COc1ccc(N2C(=O)NC3CC2(C)Oc2ccccc23)cc1OC (stereo not drawn) | -62* | ? | -12% | · | ? | -22%
N#Cc1sc2nc(C3CC3)cc(-c3ccc(Cl)cc3)c2c1N | 19 | 14µM* | ? | 4.5µM* | ? | ?
CCNC(=O)C1(C)CCN(Cc2cccc3ccccc23)C1 (stereo not drawn) | -6 | · | · | · | · | ·
Cc1ccc(C(=O)Nc2ccccc2C(=O)Nc2ccccn2)cc1Cl | 21 | -10% | 17% | -9% | 3% | 13µM*
Cc1ccc(C)c(NS(=O)(=O)c2cc(C(=O)NCCSC3CCCCC3)ccc2C)c1 | -14 | -27% | -13% | ? | -41% | -18%
C[C@@H]1C=C[C@](Cc2ccccc2)(C(=O)NCCc2c[nH]c3ccccc23)N1C(=O)c1ccccc1 | ? | -13% | 6% | ? | 8.2µM* | ?
CCn1c(=O)n(CC)c2cc(S(=O)(=O)N3CCc4ccccc43)ccc21 | -92* | ? | · | i | -20% | ?
CC1CCc2sc(C(=O)NCc3ccccn3)cc2C1 (stereo not drawn) | 40 | -16% | 27% | -11% | 7% | ?
Cc1cccc(OCC(=O)Nc2c(C(=O)N3CCN(c4ccccc4F)CC3)oc3ccccc23)c1 | -15 | -7% | 52% | -5% | ? | 10µM*
COc1ccc2c(CC(=O)Nc3ccc(OC)c(S(=O)(=O)N4CCOCC4)c3)coc2c1 | -19 | -12% | 25% | i | -1% | 2%
SMILES | HCMV inh | VACV Venus inh | FMDV antiviral | VACV mCherry inh | Lassa entry inh | Marburg entry inh
COCCNC(=O)C(c1ccc(F)cc1)N(Cc1cccs1)C(=O)CCC(=O)Nc1ccccn1 (stereo not drawn) | 2 | -9% | -6% | -14% | -12% | 5%[46.1 µM]
COc1cc2nc(N(C)C)c(CNCCc3c[nH]c4ccccc34)cc2c(OC)c1OC | · | 2% | 0% | -10% | · | ·
O=C(COc1cccc(Cl)c1)Nc1ccc2c(c1)CCC2 | -66* | -16% | 23% | -20% | 8% | -2%
COc1ccc2[nH]c(=O)c(CN(CCO)S(=O)(=O)c3c(C)ccc4nsnc34)cc2c1 | -3 | · | -12% | · | 0% | 11%
CC(C)c1ccc(OCC(=O)NNC(=S)NC(=O)C2CC2)cc1 | -98* | ? | 0% | -17% | ? | ?
S=C(NCC1CCCO1)N1CCc2ccccc2C1 (stereo not drawn) | 14 | · | 91% | · | · | ·
COc1ccc(-c2ccc(/C=C3/C(=N)N4C(C)=CSC4=NC3=O)o2)c([N+](=O)[O-])c1 | 9 | 54% | 40µM* | -10% | 0% | -3%
O=C(O)c1cc(-c2ccccc2)n(-c2ccccc2C(=O)O)n1 | -100* | -7% | 13% | -10% | 6% | 17%
O=C(N/N=C/c1sc(N2CCOCC2)nc1-c1ccccc1)c1ccccc1O | -20 | ? | -2% | ? | 1.3µM* | 7.9µM*
CC/C(=N\Nc1ccc([N+](=O)[O-])cc1)c1ccccc1 | · | · | -12% | · | ? | -10%
CCCCN(CCCC)Cc1cc(=O)oc2cc(C)cc(C)c12 | -20 | 1% | -17% | 14% | 1%[46.1 µM] | ·
Cc1cc2nc(-c3ccccc3)c(-c3c(F)cc(F)cc3F)nc2cc1C | -14 | · | · | · | · | ·
O=C(N/N=C/c1sc(N2CCOCC2)nc1-c1ccccc1)c1cccc(S(=O)(=O)N2CCOCC2)c1 | -100* | · | -20% | · | · | ·
CC1CCN(CCCCOc2ccccc2-c2ccccc2)CC1 | ? | ? | 0% | ? | 2.1µM* | 2.3µM*
O=C(CCCn1c(=O)c2cccn2c2ccccc21)Nc1cccc(Cl)c1 | -70* | -9% | -17% | -13% | ? | ·
O=C(Nc1cc2c(cc1Cl)-c1ccc([N+](=O)[O-])cc1C2=NO)C(F)(F)F | · | 8% | -3% | -9% | 0% | 23%
O=C(NCc1nnnn1-c1ccc(F)c(F)c1)c1cc2ccccc2o1 | -30 | -20% | -12% | -10% | 1% | 17%
CCOc1ccc(N(CC(=O)NC2CCCC2)S(=O)(=O)c2ccccc2)cc1 | -64* | -8% | -7% | -15% | 4% | -12%[46.1 µM]
O=C(c1cccc(F)c1F)N1CCOc2ccc(CN3CCC(Oc4cccnc4)CC3)cc2C1 | · | -4% | -19% | 11% | · | ·
CC(=O)Nc1nc(-c2ccc([N+](=O)[O-])cc2)cs1 | -85* | · | 7% | · | 11% | 2%
Cc1ccc(N(C)S(=O)(=O)c2cccc(C(=O)OCC(=O)N(C)Cc3ccccc3)c2)cc1 | 45 | -16% | 28µM* | i | · | ·
